# Rows were chosen to be rich in hits. Some 2.4% of all compounds tested hit in one or more screens of this group.
# Anthrax LT inh: anthrax lethal toxin internalization inhibition; Cells, anthrax lethal toxin internalization, FRET ratio (460/530); Potency, µM (top dose mostly 40 µM), without a hit: at the highest dose activity change, negative = inhibition, hits mostly inhibitors; 70,000 compounds, 0.67% hits; further: on the % scale 0 is the no-effect control and ±100 the full control effect; nearly all actives have a fitted effect of over 50% in size
# AmpC inh no det: blocks E. coli AmpC beta-lactamase in absence of detergent; P00811; AmpC nitrocefin hydrolysis, absorbance 480 nm, no detergent; Potency, µM (top dose mostly 28.7 µM), for the others: top-dose activity change, negative = inhibition; 71,000 compounds, 1.8% hits; AID 585; further: % of control where 0% means no effect
# Target sequence (P00811 whole entry, looked up): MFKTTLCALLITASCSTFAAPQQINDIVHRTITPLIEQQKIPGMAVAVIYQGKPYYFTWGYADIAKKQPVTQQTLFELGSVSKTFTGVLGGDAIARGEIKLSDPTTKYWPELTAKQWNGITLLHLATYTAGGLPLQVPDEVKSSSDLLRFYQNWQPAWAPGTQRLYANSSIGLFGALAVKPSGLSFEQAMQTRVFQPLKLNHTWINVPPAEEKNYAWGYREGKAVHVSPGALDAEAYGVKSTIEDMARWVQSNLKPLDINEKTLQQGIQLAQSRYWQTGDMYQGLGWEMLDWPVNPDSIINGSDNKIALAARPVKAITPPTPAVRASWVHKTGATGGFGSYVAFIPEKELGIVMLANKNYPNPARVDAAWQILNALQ
#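 AmpC, 20 mM phosphate pH 7.0; 15 min cpd preinc, RT; start with nitrocefin (800 uM stock); A480 kinetic read, 20 s intervals, 4 min. No-enzyme wells = negative control.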
# Prx2 Sm inh: blocks S. mansoni peroxiredoxin 2 enzymatic activity; S. mansoni Prx2 activity coupled to TGR/GSH (TGR is thioredoxin glutathione reductase), NADPH fluorescence loss, qHTS; Potency, µM; 65,000 compounds, 0.07% hits; AID 448
#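 Prx2 inhibition was measured as reduced NADPH consumption when electrons flowed from NADPH through TGR and glutathione to Prx2 and H2O2. Plates were read kinetically over 8 min; enzyme reagents were held at 4 deg C during dispensing.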
# AmpC det inh: blocks E. coli AmpC beta-lactamase in presence of detergent. Potency, µM (highest dose often 28.7 µM), without a hit: at the highest dose activity change, negative = inhibition. P00811. purified AmpC, nitrocefin hydrolysis with detergent. 71,000 compounds, 0.09% hits; active means well fitted curve in the direction sought with a large enough effect; inconclusive means small, poorly fitted or top-dose-only effect; further: on the % scale 0 is the no-effect control and ±100 the full control effect
#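 E. coli AmpC (5.3 nM) in 20 mM phosphate pH 7.0 with 0.01% Triton X-100, preincubated 15 min RT with compound; nitrocefin (2 uL of 800 uM stock) hydrolysis followed by 480 nm absorbance every 20 s over 4 min.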
# * hit, by the source's call; ? = inconclusive; . = not tested or not shown; ! = not confirmed by another sample; [ ] = dose if it differs, or a comment. Unless noted, the call rests on the fitted dose curve. Potency means the concentration at half of the fitted maximal effect.
SMILES,Anthrax LT inh,AmpC inh no det,Prx2 Sm inh,AmpC det inh
NCCc1nc(-c2nc(C(=O)O)cs2)cs1,7%[8 µM],2%[5.75 µM],>57,-6%[5.75 µM]
C=CCc1cccc(C2NC(C(=O)O)CCC2C)c1 (configuration not stated),-22%[8 µM],.,.,.
COc1ccc2c(c1O)-c1cccc3c1[C@H](C2)N(C)CC3,?,-4%,>57,0%
Cc1ccc(C(=O)CC(C(=O)O)n2cccn2)cc1 (configuration not stated),8%,-6%,>57,0%
CCN1CCN(c2ncnc3ccc(Br)cc23)CC1,-15%,-8%,>57,-4%
CCOc1c(C(N)=O)c(-c2ccccc2)c2c(=O)[nH]c3ccccc3n12,?,13µM*,>57,1%
O=c1oc2c(O)c(O)cc3c(=O)oc4c(O)c(O)cc1c4c23,?,7.9µM*,>57,?
O=C(NCc1ccc2c(c1)OCO2)c1cc2c(s1)CSC2,-3%,13µM*[single pt active],>57,5%
COc1ccc(OC)c(NC2c3ccccc3C(=O)N2Cc2ccc3c(c2)OCO3)c1 (configuration not stated),?,4µM*[single pt active],>57,15%
OCCN1CCN(c2ncnc3ccc(Br)cc23)CC1,-4%,4µM*[single pt active],>57,13%
O=C(Cn1ncc2c(=O)oc3ccccc3c21)NCCC1=CCCCC1,-6%,-4%,>57,0%
COc1cccc(OCc2nc3ccccc3[nH]2)c1,-22%,4µM*[single pt active],>57,12%
O=c1c2ccccc2nc(SCc2nnc(-c3ccccc3Br)o2)n1-c1ccccc1,15%,20µM*,>57,-2%
OC[C@@H]1O[C@@H](O)[C@H](N=Cc2ccc3c(c2)OCO3)[C@@H](O)[C@@H]1O,-6%[8 µM],9%[5.75 µM],>57,-4%[5.75 µM]
Cc1c(-c2nc(N)nc(Nc3ccccc3)n2)oc2ccccc12,13µM*,98%,>57,-6%
CCc1cc2cc(C(=O)N3CCN(Cc4ccccc4)CC3)sc2s1,13µM*,76%,.,1%
CCOc1ccc(N(CC(=O)Nc2ccc(C)cc2)S(=O)(=O)c2c(C)noc2C)cc1,?,3%,>57,7%
CC1(C)CC[C@]2(C(=O)O)CC[C@]3(C)C(=CC[C@@H]4[C@@]5(C)CC[C@H](O)C(C)(C)[C@@H]5CC[C@@]43C)[C@@H]2C1,?,-13%,>57,0%
CCn1c2ccccc2c2nnc(SCCCn3c(=O)[nH]c4ccccc43)nc21,7.9µM*,28%,.,-2%
Cn1c(=O)oc2cc(S(=O)(=O)NC(Cc3ccccc3)C(=O)N3CCCCC3)ccc21 (configuration not stated),9%,4µM*[single pt active],>57,11%
C=Cc1ccccc1,-7%,-6%,.,14%
CCCSCCCNC(=O)CC1Oc2ccccc2NC1=O (configuration not stated),-1%,4µM*[single pt active],>57,12%
O=C(Cn1cc(C(=O)c2cccs2)c2ccccc21)NCc1ccc2c(c1)OCO2,?,2µM*[single pt active],>57,14%
C[C@@H](O)CN(CCN(C[C@@H](C)O)C[C@@H](C)O)C[C@@H](C)O.O=[N+]([O-])O.[Cu],?,0%[5.75 µM],>57,-6%[5.75 µM]
Cc1csc2nc(CSc3nncn3-c3ccccc3)c(Br)n12,-11%,0%,>57,11%
SMILES,Anthrax LT inh,AmpC inh no det,Prx2 Sm inh,AmpC det inh
Cn1c(C(=O)NCCCN2CCCCCC2)cc2c(=O)n(C)c3ccccc3c21,4µM*,130%,.,14%
C=C(C)c1cccc(C(C)(C)NC(=O)N2CCN(c3ccccn3)CC2)c1,-22%,4µM*[single pt active],>57,14%
NC(=NCCCCCCN=C(N)/N=C(\N)Nc1ccc(Cl)cc1)/N=C(\N)Nc1ccc(Cl)cc1,?,2.5µM*,>57,1%
CC(C)(C)OC(=O)N[C@@H](Cc1ccccc1)c1nnc(SCC(=O)O)o1,?,-4%,>57,12%
CCN(CC)CC[n+]1ccc2c(C)c3[nH]c4ccccc4c3c(C)c2c1,4µM*,-10%[5.75 µM],>57,-2%[5.75 µM]
CC(C)c1ccc(Cn2ccc3c4c(N)nc(NC5CC5)nc4ccc32)cc1,25µM*,12%,>57,-4%
O=C1c2ccccc2C(=O)c2c1ccc(N1C(=O)c3ccccc3C1=O)c2-c1c(N2C(=O)c3ccccc3C2=O)ccc2c1C(=O)c1ccccc1C2=O,-19%[8 µM],-2%[5.75 µM],>57,-4%[5.75 µM]
N#CC1=C(N)NC(SCC(=O)Nc2ccccc2)=C(C#N)C12CCCC2,10µM*,-20%,>57,6%
Cc1ccc(C)c(NC(=O)c2nnn(Cc3ccccc3)c2N)c1,-8%,-12%,>57,24%
Cn1c(C(=O)NCCN2CCCCCC2)cc2c(=O)n(C)c3ccccc3c21,1.6µM*,128%,>57,10%
O=C(O)/C=C\c1c2ccc(=O)c(O)c-2oc2c(O)c(O)ccc12,?,1.6µM*,>57,2µM*
CO[C@@H]1CC[C@@]2(C)[C@@H](CC[C@@]3(C)[C@H]2CC=C2[C@H]4CC(C)(C)[C@H](O)[C@@H](OC(C)=O)[C@]4(CO)[C@H](O)C[C@]23C)[C@@]1(C)CO (tested in a mixture with another compound),-7%[3.58 µM],100%[12.8 µM],>57,-3%[12.8 µM]
CN[C@@H]1[C@H](O)[C@H](NC)[C@@H]2O[C@]3(O)C(=O)C[C@@H](C)O[C@H]3O[C@@H]2[C@H]1O,-7%,4%,>57,-3%
CCOC(=O)c1c(NC(=O)c2noc3c2CCCC3)sc(C)c1C,8%,13%,>57,2%
CC(C)CNCCc1ccccn1,?,4%[5.75 µM],>57,-3%[5.75 µM]
Cn1c(=O)c2cc(S(=O)(=O)NC(C(=O)NCc3cccnc3)c3ccccc3)ccc2n(C)c1=O (configuration not stated),-7%,4µM*[single pt active],>57,14%
COc1ccc2[nH]cc(CCNc3ncncc3-c3cccnc3)c2c1,-3%,10%,>57,6%
CSc1nnc(Cn2c(=O)sc3ccccc32)n1C,-12%,4µM*[single pt active],>57,12%
CO[C@]1(NC(=O)CSCC#N)C(=O)N2C(C(=O)O)=C(CSc3nnnn3C)CS[C@H]21,?,7.9µM*![single pt active],>57,?
CCOC(=O)N1CCN(c2c(-c3ccc(C)c(C)c3)c(=O)c2=O)CC1,7%,14%,>57,-1%
c1ccc(B2OC[C@@H]3OB(c4ccccc4)O[C@H]([C@@H]4COB(c5ccccc5)O4)[C@@H]3O2)cc1,5%[8 µM],-44%[5.75 µM],>57,1.6µM*
CCOC(=O)N1CCN(c2c(Nc3ccc4c(c3)OCCO4)c(=O)c2=O)CC1,?,4µM*[single pt active],>57,13%
COc1cccc(Cn2c(=O)c(-c3cn(C)c4ccccc34)nc3cnc(N4CCNCC4)nc32)c1,?,72%,>57,-2%
CC(C)[C@@H](OCc1ccccc1)[C@H](C)/C=N\O[C@@H](C)c1cn([C@H](CO)Cc2ccccc2)nn1,-15%[8 µM],.,.,.
COc1nc(Nc2ccc3c(c2)OCO3)nc(OC)n1,-1%,4µM*[single pt active],>57,11%
CC(C)NS(=O)(=O)c1ccc2c(c1)oc(=O)n2C,4%,8%,>57,11%
Oc1cc(O)cc(/C=C\c2ccc(O)c(O)c2)c1,3%,-23%,>57,-4%
O=C1CC(c2ccc(S(=O)(=O)NCc3ccncc3)cc2)CN1 (configuration not stated),-3%,4µM*[single pt active],>57,14%
CCc1ncc(C(O)c2cccc(OC)c2OC)n1C (configuration not stated),1%,-13%,>57,-6%
CC1=C(C(=O)OC(C)C)C(c2c[nH]c3ccccc23)n2ncnc2N1 (configuration not stated),4%,4µM*[single pt active],>57,12%

# Source: PubChem
